Records with an inconclusive call do not appear. Unmarked numbers belong to inactive results. Active and inactive are the calls of the source. Calls follow the shape of the dose curve; as a rule, active = well fitted activation curve with a large enough effect; inconclusive = small, poorly fitted or top-dose-only effect; inactive = no such curve, though single readings can be large or run the other way.
target: Cellular tumor antigen p53 (Homo sapiens) (UniProt P04637); assay: Primary qHTS for small molecule compounds that upregulate eGFP-tagged delta133p53alpha (in N-terminal) cells. (AID 2060322); conditions: NCI-H358 eGFP-delta133p53alpha fluorescence, 24 h; activation: hits give high values; also: nearly all actives have a fitted effect of over 75% in size;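 as to activation: cells pre-induced with doxycycline then dosed without doxycycline; series mostly up to about 56 µM; 0% = DMSO vehicle and 100% = reference activator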
Procedure, shortened: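 NCI-H358 cells pre-induced 24 h with 10 ng/ml doxycycline for eGFP-delta133p53alpha, plated dox-free and exposed 24 h at 37C to titrated compounds. Fixed, Hoechst-stained; gated GFP peak intensity by laser scanning cytometry, normalized to DMSO (0%) and 57.5 uM 5-azacytidine (100%).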
Potency is read from the fitted curve at half-maximal effect.

Cellular tumor antigen p53 (Homo sapiens), sequence (P04637 whole entry, looked up): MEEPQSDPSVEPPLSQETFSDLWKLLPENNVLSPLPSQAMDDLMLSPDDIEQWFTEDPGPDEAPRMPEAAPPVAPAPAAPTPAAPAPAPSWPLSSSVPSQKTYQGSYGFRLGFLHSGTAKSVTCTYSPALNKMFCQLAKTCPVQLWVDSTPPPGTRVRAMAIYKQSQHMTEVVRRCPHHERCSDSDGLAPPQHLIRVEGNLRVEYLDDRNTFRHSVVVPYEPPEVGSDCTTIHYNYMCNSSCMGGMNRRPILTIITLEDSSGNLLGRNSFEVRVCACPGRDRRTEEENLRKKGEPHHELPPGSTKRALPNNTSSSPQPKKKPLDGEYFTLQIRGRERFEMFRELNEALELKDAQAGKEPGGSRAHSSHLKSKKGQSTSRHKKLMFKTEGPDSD

Question: For `CC(=O)NC(=O)c1ccccc1O`, which activation is on record?
Answer: The activation was 1.69%.

Question: For `O=S(=O)(N=Cc1c(O)ccc2ccccc12)c1cccs1`, which activation is on record?
Answer: The activation was 11.3%.

Question: How did the activation turn out when `COc1ccccc1N1CCN(CCCCNC(=O)c2ccc(-c3ccc(C(C)=O)cc3)cc2)CC1` was run?
Answer: Its activation is -10.9%.

Question: How did the activation turn out when `CC(C)N1[N]C(=C2C=c3cc(O)ccc3=N2)c2c(N)ncnc21` was run?
Answer: The activation was 11.7%.

Question: With `CCCCCCCCCCCCCCCCCC(=O)O` as the compound, how does the activation read?
Answer: The activation was 24.3%.

Question: With `CCC(=O)c1c(O)cc(O)cc1O` as the compound, how does the activation read?
Answer: Its activation is -1.67%.

Question: With `CON=C(C(=O)N[C@@H]1C(=O)N2C(C(=O)O)=C(CSC(=O)c3ccco3)CS[C@H]12)c1csc(N)n1` as the compound, how does the activation read?
Answer: Its activation is 4.83%.

Question: For `C=CCN1C[C@H](C(=O)N(CCCN(C)C)C(=O)NCC)C[C@@H]2c3cccc4[nH]cc(c34)C[C@H]21`, which activation is on record?
Answer: The activation was -8.37%.

Question: Which activation does the source give for `CC(=C(CCOC(=O)C(C)C)SSC(CCOC(=O)C(C)C)=C(C)N(C=O)Cc1cnc(C)nc1N)N(C=O)Cc1cnc(C)nc1N` here?
Answer: The activation was -4.18%.

Question: `CC(C)n1c(C=C[C@H](O)C[C@H](O)CC(=O)O)c(-c2ccc(F)cc2)c2ccccc21` was tested. Which activation did it give?
Answer: The activation was -24.6%.

Question: Which activation does the source give for `COc1ccc(C(Cl)=C(c2ccc(OC)cc2)c2ccc(OC)cc2)cc1` here?
Answer: The activation was -1.67%.

Question: How did the activation turn out when `CCOc1c(N2CCOCC2)cnn(C)c1=O` was run?
Answer: The activation was -4.18%.

Question: Which activation does the source give for `COc1ccc(-n2nc(CCC(=O)N(C)O)cc2-c2ccc(Cl)cc2)cc1` here?
Answer: Its activation is -8.47%.

Question: With `CCOCCn1c(C2CCN(CCc3ccc(C(C)(C)C(=O)O)cc3)CC2)nc2ccccc21` as the compound, how does the activation read?
Answer: The activation was -6.69%.

Question: Which activation does the source give for `CC(C)N(CCCNC(=O)Nc1ccc(C(C)(C)C)cc1)C[C@H]1O[C@@H](n2cc(Br)c3c(N)ncnc32)[C@H](O)[C@H]1O` here?
Answer: Its activation is -20.1%.

Question: `Nc1cccc2c(N)cccc12` was tested. Which Potency did it give?
Answer: Its Potency is 28.2 µM (active).

Question: For `CN1CCCC(CC2c3ccccc3Sc3ccccc32)C1` (stereo not drawn), which activation is on record?
Answer: Its activation is 14.2%.

Question: Which activation does the source give for `O=C(C=Cc1cccnc1)NCCCCC1CCN(C(=O)c2ccccc2)CC1` here?
Answer: Its activation is 8.39%.

Question: How did the activation turn out when `C[C@]1(Cn2ccnn2)[C@H](C(=O)O)N2C(=O)C[C@H]2S1(=O)=O` was run?
Answer: The activation was -22.6%.

Question: How did the activation turn out when `NC(CSCC(=O)O)C(=O)O` (stereo not drawn) was run?
Answer: Its activation is -5.08%.

Question: `O=C(Nc1ccc(Oc2ccc(Cl)cc2)c(Cl)c1)c1cc(I)cc(I)c1O` was tested. Which activation did it give?
Answer: The activation was -20.9%.

Question: `C[C@H]1[C@H](NC(=O)/C(=N/OC(C)(C)C(=O)O)c2csc(N)n2)C(=O)N1S(=O)(=O)O` (stereo in doubt) was tested. Which activation did it give?
Answer: The activation was 5.08%.

Question: `O=C(O)CC(O)C(=O)O` (stereo not drawn) was tested. Which activation did it give?
Answer: Its activation is -26.6%.
